Compounds without any hit were thinned out: in the full panel of roughly 79,000, 15% have a hit. Calls of active or inactive are those of the source. No stated cut-off is given here; in the data, active means growth inhibition above about 70%; inactive means the rest.
Columns and labels:
[1] = NCI Yeast Anticancer Drug Screen. Data for the rad50 strain (AID 155);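 further: 0% = growth of vehicle-only cultures of the same strain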; settings: S. cerevisiae rad50 strain growth inhibition; at 50.0 µM; hits give high values
In short: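 Growth of the mutant yeast was measured after compound exposure and referenced to vehicle-treated cultures.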

[2] = NCI Yeast Anticancer Drug Screen. Data for the mec2-1 strain (AID 157); settings: S. cerevisiae mec2-1 strain, at 50.0 µM, hits give high values
In short: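 Compounds were applied to mec2-1 yeast cells. Their growth was then compared with that of vehicle-treated cultures to give growth inhibition.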

[3] = NCI Yeast Anticancer Drug Screen. Data for the sgs1 mgt1 strain (AID 161);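 further: 0% = growth of cultures given vehicle only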; settings: S. cerevisiae sgs1 mgt1 strain, at 50.0 µM, hits give high values
In short: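 Percent growth inhibition was derived by comparing compound-exposed mutant yeast with vehicle-exposed cultures. The strain carries alterations in DNA damage repair.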

[4] = NCI Yeast Anticancer Drug Screen. Data for the cln2 rad14 strain (AID 165);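 further: 0% = growth equal to vehicle treated cultures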; settings: S. cerevisiae cln2 rad14 strain, at 50.0 µM, hits give high values
In short: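 Strain: cln2 rad14 yeast, altered in cell cycle control and DNA damage repair. Read-out: growth inhibition vs vehicle.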

[5] = NCI Yeast Anticancer Drug Screen. Data for the bub3 strain (AID 167); settings: S. cerevisiae bub3 mutant strain, at 50.0 µM, hits give high values
In short: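 Whole-cell yeast assay. The mutant strain was incubated with compounds, and growth inhibition was determined by comparison with vehicle-treated cells.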

[6] = NCI Yeast Anticancer Drug Screen. Data for the mlh1 rad18 strain (AID 175); settings: S. cerevisiae mlh1 rad18 strain growth inhibition; at 50.0 µM; hits give high values
In short: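 A repair-deficient yeast strain is exposed to test compound, and growth is scored relative to vehicle-treated controls.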

Measured: growth inhibition

CCc1cccc(CC)c1Nc1nc(-c2ccccc2-c2ccccc2)cs1
inactive: [1] -29.1% | [2] -4.4% | [3] -7.05% | [4] -99.2% | [5] -20.9% | [6] -39.9%

CC1(Br)CC2OC3(Br)C=CC(C)(O)C2(CC1=O)C3(C)C (stereo unspecified)
inactive: [1] 27.2% | [2] 10.8% | [3] 13.4% | [4] 15.7% | [5] 20.4% | [6] 25.9%

CC1c2c(ccc3c2CCC=C3)CCC1CC1=CCCc2ccc3ccccc3c21 (stereo unspecified)
inactive: [1] 6.7% | [2] -1.6% | [3] 1.1% | [4] -13.3% | [5] 0.1% | [6] 9.85%

O=c1c2ccccc2n2nnc3ccc(NCCNCCO)c1c32
inactive: [1] -15.1% | [2] 2.8% | [3] -0.7% | [4] 23.3% | [5] -0.45% | [6] -1.3%

CC1(C)CCC(C)(C)c2cc(C(=O)O)ccc21
inactive: [1] 7.55% | [2] 5.3% | [3] 1.55% | [4] 5.4% | [5] 14.4% | [6] 5.05%

c1ccc(C(=C2CCCCCCCCCCCCC2)c2ccccc2)cc1
inactive: [1] -25.2% | [2] 2.9% | [3] -2.9% | [4] -2% | [5] 25% | [6] -24%

C[N+]1(CC(O)C[N+]2(C)CCCCCC2)CCCCCC1
inactive: [1] 11.3% | [2] 14.1% | [3] -7.65% | [4] -6.2% | [5] -2.9% | [6] 32.8%

CCOC(=O)C(NC(=O)CC)(C(F)(F)F)P(=O)(OCC)OCC (stereo unspecified)
inactive: [1] -22.5% | [2] -12.3% | [3] -35.7% | [4] -11.8% | [5] 14.1% | [6] -9.35%

CCCCOC(=O)C(C)O (stereo unspecified)
inactive: [1] 41.1% | [2] 16.3% | [3] 21.6% | [4] 19.3% | [5] 0.05% | [6] 24.9%

NC(=Nc1ccccc1)c1ccc(Cl)cc1
active: [2] 96.5% | [4] 97.2% | [5] 98.6% | [6] 87.7%
inactive: [1] 66.2% | [3] 45.4%

COC(=O)C1(CC(=O)c2ccc(Cl)cc2Cl)NC(=S)NC(=O)C1C#N (stereo unspecified)
inactive: [1] 19.4% | [2] 9.05% | [3] -8.2% | [4] 16.2% | [5] 4.45% | [6] 18.8%

CN(Cc1ccccc1)C(=O)/C=C/c1ccccc1
inactive: [1] 9.8% | [2] 22.1% | [3] 26.4% | [4] 2.85% | [5] 27.2% | [6] 14.8%

COC(=O)c1nc(N)nc(C(=O)OC)c1C(=O)/C=C/c1ccccc1
inactive: [1] -4.2% | [2] -8.5% | [3] -21.5% | [4] -16.1% | [5] -26.4% | [6] -17.6%

COC=C(C(=O)OC)C(=O)OC
inactive: [1] -1.65% | [2] 3.9% | [3] 0.5% | [4] 0.2% | [5] -10.5% | [6] 3.85%

CCc1cccc(C)c1NC(=O)CC1C(=O)Nc2ccccc2S1=O (stereo unspecified)
inactive: [1] -6.1% | [2] -0.9% | [3] 13.2% | [4] -63.7% | [5] 9.85% | [6] 27.4%

CCCOC(=O)/C=C/C(=O)N1CC(C)N(C(=O)/C=C/C(=O)OCCC)CC1C (stereo unspecified)
inactive: [1] 3.85% | [2] -1.25% | [3] 9.6% | [4] 42.6% | [5] -2.9% | [6] 25.2%

COc1cc(C2c3cc4c(c(OS(=O)(=O)O)c3CC3COC(=O)C32)OCO4)cc(OC)c1OC (stereo unspecified)
inactive: [1] 6.3% | [2] 3.5% | [3] -18.9% | [4] -14.4% | [5] 15% | [6] 7.4%

O=C(OCCN=C1c2ccccc2CCc2ccccc21)c1ccccc1
inactive: [1] -12.2% | [2] -6.45% | [3] 18.9% | [4] 6.8% | [5] 37.3% | [6] 0.4%

CS(=O)(=O)c1[nH]nc2[nH]c(=O)[nH]c(=O)c12
inactive: [1] -30.5% | [2] -30.4% | [3] -26.5% | [4] -4.7% | [5] -28.8% | [6] 6.85%

CCNC(=S)Nc1ccc(OCC)cc1
inactive: [1] 14.2% | [2] 24.3% | [3] 31.4% | [4] -18.1% | [5] 33.9% | [6] 16.4%

CCCCC/C(C)=C(\C#N)C(=O)OC
inactive: [1] -5.4% | [2] -29.1% | [3] -19.2% | [4] -15.3% | [5] -34% | [6] -27.4%

c1ccc2c(c1)Cc1c(-c3ccncc3)n[nH]c1-2
inactive: [1] 48.8% | [2] 33% | [3] 41.6% | [4] 10.3% | [5] 19.3% | [6] 60.1%

CCO/C=C(\C(=O)OC)S(=O)(=O)c1ccc(C)cc1
inactive: [1] -18.5% | [2] 3.1% | [3] 2.35% | [4] 1.7% | [5] -9.1% | [6] -19.5%

COc1ccc2c(c1OC)C1CCCCC1SCC2=O (stereo unspecified)
inactive: [1] 14.4% | [2] 6.85% | [3] 0.7% | [4] 5.75% | [5] 12.5% | [6] -16.4%

CC(=O)CCc1ccc(Cl)cc1
inactive: [1] -21.6% | [2] -3.55% | [3] -1% | [4] 3.1% | [5] 5.4% | [6] -4.4%

C/C(=N\N)C1C(=O)c2ccccc2C1=O
inactive: [1] 6.1% | [2] 5.05% | [3] 13.7% | [4] 20.8% | [5] 8.8% | [6] 11.3%

C/C=C/c1nc2c(c(=O)n(C)c(=O)n2C)n1C
inactive: [1] -8.05% | [2] -8.2% | [3] -6% | [4] -28.8% | [5] 0.95% | [6] 7%

CCCCCCNC1=C(OC)C(=O)C(NCCCCCC)=C(OC)C1=O
inactive: [1] -7.4% | [2] 7.9% | [3] 2.1% | [4] -54.9% | [5] 8.5% | [6] -13.6%

O=C(Nc1ccccc1O)c1ccc([N+](=O)[O-])cc1
inactive: [1] 2.2% | [2] 34.4% | [3] -4.4% | [4] -15.6% | [5] 20.4% | [6] 19.1%

N#CC1CNC(N)NC1N (stereo unspecified)
inactive: [1] -0.1% | [2] 4.8% | [3] -8.05% | [4] -7.95% | [5] 7.35% | [6] 1.65%

O=C(O)CNC(=O)C(Cc1ccccc1)NC(=O)CNC(=O)C(CSC(c1ccccc1)c1ccccc1)NC(=O)C(CSC(c1ccccc1)(c1ccccc1)c1ccccc1)N1C(=O)c2ccccc2C1=O (stereo unspecified)
inactive: [1] 1.5% | [2] 14.1% | [3] -3.7% | [4] -17.9% | [5] -7.05% | [6] 11%

O=c1ncccn1C1OC(CO)C(O)C1F (stereo unspecified)
inactive: [1] 4.75% | [2] -6.7% | [3] 9.5% | [4] -7.15% | [5] 3.75% | [6] -1.7%

O=c1[nH]c2c(Cl)c(Cl)cc(Cl)c2o1
inactive: [1] 51.1% | [2] 6.4% | [3] 23.9% | [4] 48.2% | [5] 13.6% | [6] 43.6%

CN(C)CC(C)(C)CO
inactive: [1] 7.2% | [2] -0.2% | [3] 3.85% | [4] 9.25% | [5] -9.1% | [6] 4.95%

CC(C(=O)O)C(Nc1ncnc2c1ncn2C1OC(CO)C(O)C1O)C(=O)O (stereo unspecified)
inactive: [1] -8.4% | [2] -12.2% | [3] -27.6% | [4] -2.1% | [5] 3.5% | [6] -26.4%

CN(C)NC(=O)CC#N
inactive: [1] -18.4% | [2] -1.55% | [3] -4.45% | [4] -4.3% | [5] -6% | [6] 2.75%
